Screening data (PubChem BioAssay)
DT40 TDP1 no CPT = qHTS for Inhibitors of human tyrosyl-DNA phosphodiesterase 1 (TDP1): qHTS in cells in absence of CPT; AID 686978, 2013; DT40 Tdp1-/- hTDP1 cells, no CPT, ATP luminescence, 48 h; Potency, µM (series often up to 46.2 µM), for inactives: at the highest dose activity change, negative = growth inhibition, hits mostly inhibitors; hit rate 15% among 420,000; further: potency means the concentration at half of the fitted maximal effect; nearly all actives have a fitted effect of over 55% in size
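Luminescent ATP content (CellTiter-Glo) served as the growth readout. Knockout chicken DT40 cells expressing human TDP1 were exposed to compounds without camptothecin for a minimum 48 hr at 37 °C.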
CtBP-E1A blk = inhibitors of CtBP/E1A interaction; AlphaScreen GST-E1A/His-CtBP binding, 1536-well; stronger effect = lower value; activity change, % (no concentration beside the values); hit rate 0.49% among 340,000; AID 651724; in the data active means activity change below about -65%; inconclusive means mostly about -30% to -63%
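Protein mix (5X: 125 nM each GST-E1A, His-CtBP) was incubated with pinned compound 2 h at 37 deg C in dark, in 50 mM Tris pH 8.0 buffer with 300 mM NaCl. Glutathione donor and nickel acceptor beads followed; AlphaScreen signal read after 1 h.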
IL-1B inflam inh = blocks inflammasome-driven IL-1 beta release | THP-1 LPS/ATP IL-1B secretion, AlphaLISA, 16 h; stronger effect = lower value | activity change, % at 57.5 µM | hit rate 4.7% among 360,000; in the data active means activity change below about -50%; inconclusive means mostly about -30% to -49%
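Secreted IL-1B measured by AlphaLISA bead assay after 16 h compound exposure of THP-1 cells; compounds (final up to 57.5 uM) added 1 h before LPS (250 ng/mL) and ATP (1.25 mM) stimulation; lower signal means less secretion.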
TDP1 cell CPT = DT40-hTDP1 cell growth loss with CPT; chicken DT40 Tdp1-/-;hTDP1 cells + 20 nM CPT, ATP luminescence, 48 h; hit rate 12% among 420,000; Potency, µM (top dose mostly 46.2 µM), for the others: top-dose activity change, negative = growth inhibition, hits mostly inhibitors; AID 686979; further: potency means the concentration at half of the fitted maximal effect; nearly all actives have a fitted effect of over 55% in size
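Chicken DT40 Tdp1-/- cells complemented with human TDP1, 400 cells/well, exposed to compounds plus 20 nM camptothecin for at least 48 h at 37 C; viability read as ATP content by CellTiter-Glo luminescence.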
Six1-Eya2 blk = Six1/Eya2 interaction inhibition. AlphaScreen GST-Six1/His-Eya2 binding, biochemical; stronger effect = lower value. hit rate 0.56% among 360,000. Q15475+O00167. AID 651725. activity change, % (test concentration not listed); in the data active means activity change below about -65%; inconclusive means mostly about -30% to -63%
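GST-Six1 + His-Eya2 (5X stock: 250/500 nM); Tris pH 8.0, 300 mM NaCl, 0.05% BSA, 0.02% Tween 20; GSH donor/Ni acceptor beads; 1 h 37 °C dark; AlphaScreen readout.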
TDP1 block = blocks human tyrosyl-DNA phosphodiesterase 1; Q9NUW8; recombinant TDP1, AlphaScreen DNA substrate cleavage; Potency, µM (highest dose often 130 µM), for the others: at the top dose activity change, negative = inhibition, most hits filed as inhibitors; hit rate 0.28% among 350,000; further: potency means the concentration at half of the fitted maximal effect; nearly all actives have a fitted effect of over 40% in size
Target sequence (Q9NUW8 whole entry, looked up): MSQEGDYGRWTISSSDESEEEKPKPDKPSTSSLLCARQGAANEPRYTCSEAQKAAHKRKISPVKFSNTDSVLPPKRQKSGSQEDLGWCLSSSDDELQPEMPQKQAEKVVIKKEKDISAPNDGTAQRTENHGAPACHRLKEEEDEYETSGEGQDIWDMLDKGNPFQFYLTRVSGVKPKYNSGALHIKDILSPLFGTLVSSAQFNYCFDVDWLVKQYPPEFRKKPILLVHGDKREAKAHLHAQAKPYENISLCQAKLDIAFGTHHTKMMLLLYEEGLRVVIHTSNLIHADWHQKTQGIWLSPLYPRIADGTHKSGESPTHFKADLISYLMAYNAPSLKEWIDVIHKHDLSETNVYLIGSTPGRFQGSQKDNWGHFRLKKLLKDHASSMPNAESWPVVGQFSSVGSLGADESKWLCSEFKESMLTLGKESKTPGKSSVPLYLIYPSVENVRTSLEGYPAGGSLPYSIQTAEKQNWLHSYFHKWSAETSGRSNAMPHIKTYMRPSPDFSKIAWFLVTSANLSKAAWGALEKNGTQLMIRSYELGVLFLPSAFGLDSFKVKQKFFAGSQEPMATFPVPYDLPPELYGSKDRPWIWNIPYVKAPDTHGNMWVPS
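Tdp1 1 nM final; 15 min RT w/ cpd; substrate 15 nM, 5 min; beads 10 ug/ml, 10 min; AlphaScreen read. Neg ctrl: no enzyme.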
* = called active by the depositor; u = inconclusive; x = no result shown. A selection: hits, their analogues and other compounds. The true share with any hit is near 18%. Unless noted, the call rests on the fitted dose curve; in most records, active means well fitted curve in the direction sought with a large enough effect; inconclusive means small, poorly fitted or top-dose-only effect, or another doubt; inactive means no such curve, though single readings can be large; an effect the other way counts as inactive or inconclusive. On the % scale 0 is the no-effect control and ±100 the full control effect.

SMILES	DT40 TDP1 no CPT	CtBP-E1A blk	IL-1B inflam inh	TDP1 cell CPT	Six1-Eya2 blk	TDP1 block
COc1cccc(CNC(=O)c2cc3c(C)nc4ccccc4c3o2)c1	18µM*	-66*	-14	23µM*	u	7%
O=C(CCl)Nc1cccc(Oc2ccccc2)c1	2.9µM*	5	-106*	3.3µM*	2	5%
Cc1cc(OCCCCN2C(=O)NC(C)(C)C2=O)ccc1[N+](=O)[O-]	12µM*	6	-10	u	-1	-4%
COc1ccc(OC)c(CNCc2c(C(=O)O)n(Cc3ccccc3)c3cc(OC)ccc23)c1	u	x	x	u	x	3%
O=C(Nc1ccc(S(=O)(=O)NCC2CCCO2)cc1)c1ccc(Cl)cc1[N+](=O)[O-] (centres undefined)	u	-5	-25	8.2µM*	-2	8%
CC(=O)N1N=C(c2ccncc2)OC12CCCCC2	0%	6	-8	-10%	5	2%
COc1cccc(CNC(=O)c2c[nH]n3c(=O)c(Cl)c(C)nc23)c1	-11%	-76*	13	1%	-84*	4%
Cc1nnc(N/N=C/C(C)c2ccccc2)[nH]c1=O (centres undefined)	1%	-20	-100*	2%	-21	1%
O=C(COc1ccccc1F)Nc1ccc2[nH]c(=O)[nH]c2c1	-27%	2	0	-27%	-7	x
Cc1nn2c(NC(C)C)c3c(nc2c1-c1ccccc1)CCC3	u	4	u	u	-10	-1%
CC1CN(C(=O)COC(=O)c2c(Cl)cccc2Cl)CC(C)O1 (centres undefined)	-19%	0	24	-1%	6	-1%
O=C(Nc1ccc(Cl)c(S(=O)(=O)N2CCOCC2)c1)c1ccc2c(c1)OCCO2	u	-29	-24	u	-22	-2%
CS(=O)(=O)c1cccc(-c2nnc(NC(=O)c3ccc(S(=O)(=O)N4CCCC4)cc3)o2)c1	3%	0	-3	-1%	-20	x
OCCN1CCN(c2cc(C(F)(F)F)nc3ccccc23)CC1	-19%	3	2	-2%	3	1%
COc1ccc(NS(=O)(=O)c2cc(NC(=O)c3cnc(C)cn3)ccc2N2CCCC2)cc1	u	-16	-1	-24%	-9	3%
CCOc1cc(/C=C\[N+](=O)[O-])ccc1OCC(=O)N1CCOCC1	2.3µM*	0	-107*	2.6µM*	5	3%
C[C@H]1CN([C@@H](C)CO)S(=O)(=O)c2ccc(Br)cc2O[C@@H]1CN(C)S(=O)(=O)c1ccccc1	u	2	-19	u	-4	x
CC1CC(C)CN(S(=O)(=O)c2ccc(C(=O)Nc3sccc3C(N)=O)cc2)C1 (centres undefined)	21µM*	-2	24	18µM*	-4	7%
CCc1ccccc1NC(=O)CN1CCN(CC(=O)Nc2cc(C)ccc2OC)CC1	6.5µM*	-18	-2	u	4	10%
O=C(COC(=O)c1ccc(Br)cc1)NCC1CCCO1 (centres undefined)	-22%	8	16	-17%	-9	-1%
Clc1ccc(-c2csc(N3CCc4ccccc4C3)n2)cc1	-8%	6	-17	-10%	1	1%
Cc1ccc2c(c1)N(C(=O)CCC(=O)NCc1ccccc1)CC(C)O2 (centres undefined)	-6%	-19	-16	4%	4	x
COc1cc(OC)cc(-c2c(C#Cc3ccsc3)c3cc(-c4ccccc4OC)ccc3n2C)c1	-28%	6	-4	u	20	-1%
O=C(CCSc1ccc(Br)cc1)c1ccc(O)cc1	4.1µM*	x	-25	3.7µM*	-2	x
COc1ccccc1C1/C(=C(/O)c2cnn(-c3ccccc3)c2C)C(=O)C(=O)N1CCN(C)C (centres undefined)	5%	x	-8	-11%	25	x
SMILES	DT40 TDP1 no CPT	CtBP-E1A blk	IL-1B inflam inh	TDP1 cell CPT	Six1-Eya2 blk	TDP1 block
O=c1c2sccc2n(Cc2cc(=O)n3ccccc3n2)c(=O)n1-c1cc(F)ccc1F	0%	x	x	-16%	x	3%
C[C@@H]1CN([C@H](C)CO)C(=O)c2cc(NC(=O)C3CCCCC3)ccc2O[C@@H]1CN(C)Cc1ccc(C(F)(F)F)cc1	u	2	u	u	-2	3%
Cc1cc(C)c2[nH]c(=O)c(CN(Cc3cccs3)C(=S)NCc3ccco3)cc2c1	10µM*	-25	-17	13µM*	-17	6%
CCc1c(-c2ccccc2OC)ncn1Cc1cccc(-c2ccccc2)c1	0.52µM*	-1	-53*	0.65µM*	-19	x
CCC(CC)c1nnc(NC(=O)c2c(C)nn(Cc3ccccc3Cl)c2C)s1	-26%	-27	23	23µM*	u	7%
Cc1cccc(N2CCN(C(=O)C3CCN(S(=O)(=O)c4cccc5nsnc45)CC3)CC2C)c1 (centres undefined)	21µM*	-9	12	23µM*	-7	3%
O=C(Cn1ncc2c([nH]c3ccccc32)c1=O)N1CCN(c2ccccc2F)CC1	4%	1	-7	u	4	-5%
O=c1[nH]c2ccccc2nc1/C=C/c1ccc(O)cc1	15µM*	1	-76*	u	10	u
COc1ccc(NC(=O)CN2CCC(C(=O)c3ccc(F)cc3)CC2)c(OC)c1	21µM*	0	45	u	-3	2%
COc1ccc(N2CCN(c3ncnc4c3cnn4-c3ccc(C)c(Cl)c3)CC2)cc1	-12%	x	x	-11%	x	0%
